Test results reported in PubChem BioAssay (NCI).
About 83,000 compounds went through this panel and 20% of them were active in at least one assay; those are over-represented in the sample as a whole.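 Single-concentration screen, 48 h exposure, 96-well plates. Endpoint: percent growth. Below 10 = active.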 The source made the active and inactive calls.

Key:
Test in all cases: NCI-60 one-dose screen, 48 h (100 = growth as untreated, 0 = no growth, -100 = all killed)
[1] = system: NCI-H23 lung; details: 10 µM unless noted
[2] = system: NCI-H226 lung; details: 10 µM unless noted
[3] = system: NCI-H322M lung; details: 10 µM unless noted
[4] = system: HOP-62 NSCLC; details: 10 µM unless noted
[5] = system: NCI-H460 lung; details: 10 µM unless noted
[6] = system: HOP-92 NSCLC; details: 10 µM unless noted
[7] = system: NCI-H522 lung; details: 10 µM unless noted
[8] = system: A549/ATCC NSCLC; details: 10 µM unless noted
[9] = system: 786-0 renal; details: 10 µM unless noted
[10] = system: COLO 205 colon; details: 10 µM unless noted
[11] = system: DU-145 prostate; details: 10 µM unless noted
[12] = system: K-562 leukemia; details: 10 µM unless noted
[13] = system: MALME-3M melanoma; details: 10 µM unless noted
[14] = system: MDA-MB-231 breast; details: 10 µM unless noted
[15] = system: RXF 393 renal; details: 10 µM unless noted
[16] = system: SF-268 CNS; details: 10 µM unless noted
[17] = system: SF-295 CNS; details: 10 µM unless noted
[18] = system: SF-539 CNS; details: 10 µM unless noted
[19] = system: UACC-257 melanoma; details: 10 µM
[20] = system: M14 melanoma; details: 10 µM unless noted

Measured: growth

Oc1ccc(-c2nnc(SCc3ccc(O)c4ncccc34)o2)cc1
inactive: [1] 13.4% | [3] 19.8% | [4] 13.9% | [7] 11.4% | [8] 15.2% | [9] 20.5% | [10] 46.2% | [11] 21.2% | [12] 14.2% | [13] 18.7% | [14] 24.5% | [16] 15.9% | [18] 13.8%
active: [2] 8.78% | [5] 2.22% | [6] -15.9% | [15] -3.04% | [17] 0.187% | [19] 1.45% | [20] 0.609%

Cc1cc(-c2ccc3nc(N)sc3c2)nc2ccc3[nH]ncc3c12
inactive: [1] 39.4% | [2] 53% | [3] 67.1% | [4] 31.6% | [5] 14% | [6] 36.2% | [8] 45.4% | [9] 64.8% | [10] 12.5% | [11] 48.1% | [12] 21.1% | [13] 33.4% | [14] 46.2% | [15] 47% | [16] 49.5% | [17] 29.2% | [18] 20.9% | [19] 46.4% | [20] 19.7%
active: [7] 6.95%

CC(=O)Nc1ccc(NC(=O)Nc2cccc(-c3nc(-c4ccc(NC(=O)c5cccs5)cc4Cl)no3)c2)cc1C(F)(F)F
active: [1] -60.2% | [2] -41.2% | [3] -8.96% | [4] -74.8% | [5] -59.4% | [6] -46.8% | [7] -39.6% | [8] -27.1% | [9] -43.4% | [10] -64.4% | [11] -15.4% | [12] 1.01% | [13] -84.3% | [14] -60.6% | [15] -85% | [16] -38.8% | [17] -62.9% | [18] -87.5% | [19] -58.4% | [20] -59.2%

CN(c1ccc(Cl)cc1)S(=O)(=O)c1ccc(-c2cnc(C3CC3)o2)cc1
inactive: [1] 23.8% | [2] 14.5% | [3] 55% | [4] 45.6% | [6] 63.9% | [7] 30.8% | [8] 24.3% | [9] 31.9% | [11] 15.9% | [12] 10.4% | [13] 77.8% | [14] 22.3% | [15] 46.5% | [16] 40.2% | [17] 18% | [18] 10.4% | [19] 66.1% | [20] 24.9%
active: [5] 8.85% | [10] -7.11%

C[C@@H]1C[C@H]2C(=O)OCC(NC(=O)[C@H](Cc3cc(F)cc(F)c3)NC(=O)Nc3ccc(Cl)cc3F)C(=O)N3CCC[C@H]3C(=O)N3CCCC[C@H]3C(=O)N[C@@H](C)C(=O)N2C1 (stereo not given in full)
active: [2] -4.62% | [6] 9.65% | [10] -9.71% | [15] -12.6% | [17] 8.11%
inactive: [1] 37.9% | [3] 48.3% | [4] 39.1% | [5] 14.8% | [7] 17.2% | [8] 25.1% | [9] 33.6% | [11] 24.7% | [12] 19.3% | [13] 35.9% | [14] 27.3% | [16] 29.8% | [18] 32.1% | [19] 17.2% | [20] 19%

COc1ccc(CCN2C(=O)CSC2=S)cc1OC
inactive: [1] 98.9% | [2] 100% | [3] 101% | [4] 105% | [5] 102% | [6] 68.7% | [7] 55.1% | [8] 97.2% | [9] 94.9% | [10] 117% | [11] 18.9% | [12] 64.8% | [13] 95.6% | [14] 80.4% | [15] 59.2% | [16] 100% | [17] 102% | [18] 93.9% | [19] 96.4% | [20] 94.3%

C=CCn1c(SCC(=O)c2ccc(OC)cc2)nnc1-c1ccc(OC)cc1
inactive: [1] 97.6% | [2] 87.1% | [3] 97.4% | [4] 102% | [5] 102% | [6] 88.9% | [7] 99% | [8] 99.2% | [9] 99.4% | [10] 98.8% | [11] 99.8% | [12] 94.7% | [13] 96.4% | [14] 94.9% | [15] 87.9% | [16] 95.2% | [17] 97.7% | [18] 100% | [19] 96.8% | [20] 90.9%

COc1ccc(Oc2ccc(C3CC(c4cc(OC)c(OC)c(OC)c4)=NN3C(C)=O)cc2)cc1 (stereo not given)
inactive: [1] 24.1% | [2] 17.1% | [3] 46.9% | [4] 48.1% | [5] 23.8% | [6] 12.2% | [7] 20% | [8] 24.8% | [9] 29.2% | [10] 11.1% | [11] 40.4% | [12] 16.1% | [13] 33.6% | [14] 40.6% | [15] 17% | [16] 38.6% | [17] 22.5% | [18] 46.5% | [19] 40.3% | [20] 27.6%
